# Experimental data as given in ChEMBL document CHEMBL1961873, “Compounds: GSK PKIS; Assays: Nanosyn kinase panel” (2012).
# How the values were obtained:
# [1] = molecular target: Serine/threonine-protein kinase 4 (Homo sapiens) (UniProt Q13043); details: at 0.1 µM
# [2] = molecular target: Serine/threonine-protein kinase 4 (Homo sapiens) (UniProt Q13043); details: at 1 µM
# [3] = molecular target: Serine/threonine-protein kinase 3 (Homo sapiens) (UniProt Q13188); details: at 0.1 µM
# [4] = molecular target: Serine/threonine-protein kinase 3 (Homo sapiens) (UniProt Q13188); details: at 1 µM
# [5] = molecular target: Serine/threonine-protein kinase 26 (Homo sapiens) (UniProt Q9P289); details: at 0.1 µM
# Chain of Serine/threonine-protein kinase 26 (Homo sapiens) (Q9P289 2-416 limits assumed): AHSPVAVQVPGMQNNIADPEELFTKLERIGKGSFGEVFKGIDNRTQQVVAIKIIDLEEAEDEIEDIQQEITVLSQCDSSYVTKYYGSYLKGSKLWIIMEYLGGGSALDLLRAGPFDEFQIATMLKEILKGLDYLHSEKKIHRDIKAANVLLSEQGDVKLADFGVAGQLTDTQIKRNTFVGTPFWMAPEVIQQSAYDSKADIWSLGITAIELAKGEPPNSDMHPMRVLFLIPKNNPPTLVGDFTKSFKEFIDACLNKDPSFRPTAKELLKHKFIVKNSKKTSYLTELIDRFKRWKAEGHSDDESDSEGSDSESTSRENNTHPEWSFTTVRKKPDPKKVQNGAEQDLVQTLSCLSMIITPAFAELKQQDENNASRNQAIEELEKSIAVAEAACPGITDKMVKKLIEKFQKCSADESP
# [6] = molecular target: Serine/threonine-protein kinase 26 (Homo sapiens) (UniProt Q9P289); details: at 1 µM
# [7] = molecular target: Serine/threonine-protein kinase PAK 1 (Homo sapiens) (UniProt Q13153); details: at 0.1 µM
# [8] = molecular target: Serine/threonine-protein kinase PAK 1 (Homo sapiens) (UniProt Q13153); details: at 1 µM
# [9] = molecular target: Serine/threonine-protein kinase PAK 2 (Homo sapiens) (UniProt Q13177); details: at 0.1 µM
# [10] = molecular target: Serine/threonine-protein kinase PAK 2 (Homo sapiens) (UniProt Q13177); details: at 1 µM
# [11] = molecular target: Serine/threonine-protein kinase PAK 3 (Homo sapiens) (UniProt O75914); details: at 0.1 µM
# Chain of Serine/threonine-protein kinase PAK 3 (Homo sapiens) (O75914 whole entry, looked up): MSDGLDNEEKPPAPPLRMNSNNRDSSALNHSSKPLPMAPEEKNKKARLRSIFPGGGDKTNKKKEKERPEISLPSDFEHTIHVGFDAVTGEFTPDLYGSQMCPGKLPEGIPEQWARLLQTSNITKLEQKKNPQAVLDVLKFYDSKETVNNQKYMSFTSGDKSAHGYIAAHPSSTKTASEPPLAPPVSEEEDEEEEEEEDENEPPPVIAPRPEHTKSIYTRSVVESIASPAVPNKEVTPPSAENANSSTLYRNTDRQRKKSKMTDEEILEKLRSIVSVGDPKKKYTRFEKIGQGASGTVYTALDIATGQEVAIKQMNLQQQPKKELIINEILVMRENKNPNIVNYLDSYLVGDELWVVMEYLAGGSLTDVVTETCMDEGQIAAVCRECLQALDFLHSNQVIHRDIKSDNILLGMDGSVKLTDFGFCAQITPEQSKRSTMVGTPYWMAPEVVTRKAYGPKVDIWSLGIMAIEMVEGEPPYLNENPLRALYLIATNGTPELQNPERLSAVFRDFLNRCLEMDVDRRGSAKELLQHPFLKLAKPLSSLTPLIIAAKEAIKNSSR
# [12] = molecular target: Serine/threonine-protein kinase PAK 3 (Homo sapiens) (UniProt O75914); details: at 1 µM
# [13] = molecular target: Serine/threonine-protein kinase PAK 5 (Homo sapiens) (UniProt Q9P286); details: at 0.1 µM
# [14] = molecular target: Serine/threonine-protein kinase PAK 5 (Homo sapiens) (UniProt Q9P286); details: at 1 µM
# [15] = molecular target: Serine/threonine-protein kinase PAK 6 (Homo sapiens) (UniProt Q9NQU5); details: at 0.1 µM
# Chain of Serine/threonine-protein kinase PAK 6 (Homo sapiens) (Q9NQU5 whole entry, looked up): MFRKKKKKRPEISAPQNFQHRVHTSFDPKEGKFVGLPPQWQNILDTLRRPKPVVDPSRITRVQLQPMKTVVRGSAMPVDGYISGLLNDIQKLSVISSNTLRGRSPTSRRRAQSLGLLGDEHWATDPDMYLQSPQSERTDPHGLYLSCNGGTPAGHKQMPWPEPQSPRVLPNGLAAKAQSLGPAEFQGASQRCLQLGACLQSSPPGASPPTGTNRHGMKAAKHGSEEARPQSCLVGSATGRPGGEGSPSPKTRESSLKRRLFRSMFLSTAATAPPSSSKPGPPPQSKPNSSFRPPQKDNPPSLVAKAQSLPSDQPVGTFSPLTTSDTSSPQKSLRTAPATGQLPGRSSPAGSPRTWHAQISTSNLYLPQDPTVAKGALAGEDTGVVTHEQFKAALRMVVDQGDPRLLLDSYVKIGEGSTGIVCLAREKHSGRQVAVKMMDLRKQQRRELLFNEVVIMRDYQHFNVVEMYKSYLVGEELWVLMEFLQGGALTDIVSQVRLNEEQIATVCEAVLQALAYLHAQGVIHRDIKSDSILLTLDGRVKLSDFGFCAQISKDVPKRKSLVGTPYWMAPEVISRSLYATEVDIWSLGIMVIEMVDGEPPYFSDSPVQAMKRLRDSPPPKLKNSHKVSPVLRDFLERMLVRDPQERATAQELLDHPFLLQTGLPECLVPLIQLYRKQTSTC
# [16] = molecular target: Serine/threonine-protein kinase PAK 6 (Homo sapiens) (UniProt Q9NQU5); details: at 1 µM
# [17] = test system: Tyrosine-protein kinase ABL1 (Homo sapiens), P00519 [E255K]; details: at 0.1 µM
# [18] = test system: Tyrosine-protein kinase ABL1 (Homo sapiens), P00519 [E255K]; details: at 1 µM
# [19] = test system: Tyrosine-protein kinase ABL1 (Homo sapiens), P00519 [H396P]; details: at 0.1 µM
# [20] = test system: Tyrosine-protein kinase ABL1 (Homo sapiens), P00519 [H396P]; details: at 1 µM
# [21] = test system: Tyrosine-protein kinase ABL1 (Homo sapiens), P00519 [M351T]; details: at 0.1 µM
# [22] = test system: Tyrosine-protein kinase ABL1 (Homo sapiens), P00519 [M351T]; details: at 1 µM
# [23] = test system: Tyrosine-protein kinase ABL1 (Homo sapiens), P00519 [Q252H]; details: at 0.1 µM
# [24] = test system: Tyrosine-protein kinase ABL1 (Homo sapiens), P00519 [Q252H]; details: at 1 µM
# [25] = test system: Tyrosine-protein kinase ABL1 (Homo sapiens), P00519 [T315I]; details: at 0.1 µM
# [26] = test system: Tyrosine-protein kinase ABL1 (Homo sapiens), P00519 [T315I]; details: at 1 µM
# [27] = test system: Tyrosine-protein kinase ABL1 (Homo sapiens), P00519 [Y253F]; details: at 0.1 µM
# [28] = test system: Tyrosine-protein kinase ABL1 (Homo sapiens), P00519 [Y253F]; details: at 1 µM
# [29] = molecular target: Tyrosine-protein kinase ABL1 (Homo sapiens) (UniProt P00519); details: at 0.1 µM
# [30] = molecular target: Tyrosine-protein kinase ABL1 (Homo sapiens) (UniProt P00519); details: at 1 µM
# [31] = molecular target: ALK tyrosine kinase receptor (Homo sapiens) (UniProt Q9UM73); details: at 0.1 µM
# Chain of ALK tyrosine kinase receptor (Homo sapiens) (Q9UM73 19-1620 limits assumed): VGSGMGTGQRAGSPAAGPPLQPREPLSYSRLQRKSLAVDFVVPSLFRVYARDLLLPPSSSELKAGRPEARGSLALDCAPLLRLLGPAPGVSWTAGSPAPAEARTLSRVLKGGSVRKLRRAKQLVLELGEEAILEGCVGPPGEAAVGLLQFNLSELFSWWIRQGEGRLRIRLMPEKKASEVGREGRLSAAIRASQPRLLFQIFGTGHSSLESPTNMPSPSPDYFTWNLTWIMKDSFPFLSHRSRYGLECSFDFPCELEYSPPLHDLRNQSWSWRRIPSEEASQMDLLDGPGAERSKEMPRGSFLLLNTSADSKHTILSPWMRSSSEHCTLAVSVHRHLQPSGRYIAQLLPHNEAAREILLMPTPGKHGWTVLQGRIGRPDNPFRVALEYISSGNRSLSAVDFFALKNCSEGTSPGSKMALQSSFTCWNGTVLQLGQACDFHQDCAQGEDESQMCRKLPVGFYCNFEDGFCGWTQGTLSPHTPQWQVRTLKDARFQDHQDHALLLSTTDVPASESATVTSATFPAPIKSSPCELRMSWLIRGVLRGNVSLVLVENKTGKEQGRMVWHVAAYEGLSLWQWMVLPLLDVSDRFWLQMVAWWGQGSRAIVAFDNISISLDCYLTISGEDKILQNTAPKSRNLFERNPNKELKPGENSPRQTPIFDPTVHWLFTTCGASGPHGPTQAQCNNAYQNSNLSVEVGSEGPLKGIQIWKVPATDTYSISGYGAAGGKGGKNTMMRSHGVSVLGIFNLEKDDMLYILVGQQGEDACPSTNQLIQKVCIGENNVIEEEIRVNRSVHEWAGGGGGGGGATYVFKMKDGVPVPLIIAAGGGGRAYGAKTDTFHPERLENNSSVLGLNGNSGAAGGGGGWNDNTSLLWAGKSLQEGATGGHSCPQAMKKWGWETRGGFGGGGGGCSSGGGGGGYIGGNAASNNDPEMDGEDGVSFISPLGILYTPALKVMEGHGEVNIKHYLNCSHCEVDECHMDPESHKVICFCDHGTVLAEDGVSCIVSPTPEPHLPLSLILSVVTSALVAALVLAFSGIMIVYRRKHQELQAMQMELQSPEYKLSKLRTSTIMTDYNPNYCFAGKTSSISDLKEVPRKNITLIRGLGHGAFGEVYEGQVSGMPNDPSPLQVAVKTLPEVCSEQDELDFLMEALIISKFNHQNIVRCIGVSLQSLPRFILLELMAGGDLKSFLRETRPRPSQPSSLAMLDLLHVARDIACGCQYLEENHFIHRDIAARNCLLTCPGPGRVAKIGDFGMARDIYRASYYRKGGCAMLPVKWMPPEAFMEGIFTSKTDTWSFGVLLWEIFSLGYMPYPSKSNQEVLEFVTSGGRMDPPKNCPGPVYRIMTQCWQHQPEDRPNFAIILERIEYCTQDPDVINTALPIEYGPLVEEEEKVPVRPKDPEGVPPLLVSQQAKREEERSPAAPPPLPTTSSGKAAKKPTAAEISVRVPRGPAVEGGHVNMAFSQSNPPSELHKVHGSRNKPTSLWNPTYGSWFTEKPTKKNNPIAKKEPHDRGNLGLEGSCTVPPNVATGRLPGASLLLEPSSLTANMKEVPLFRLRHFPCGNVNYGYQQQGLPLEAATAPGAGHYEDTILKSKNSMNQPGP
# [32] = molecular target: ALK tyrosine kinase receptor (Homo sapiens) (UniProt Q9UM73); details: at 1 µM
# [33] = molecular target: Tyrosine-protein kinase ABL2 (Homo sapiens) (UniProt P42684); details: at 0.1 µM
# [34] = molecular target: Tyrosine-protein kinase ABL2 (Homo sapiens) (UniProt P42684); details: at 1 µM
# [35] = molecular target: Tyrosine-protein kinase receptor UFO (Homo sapiens) (UniProt P30530); details: at 0.1 µM
# [36] = molecular target: Tyrosine-protein kinase receptor UFO (Homo sapiens) (UniProt P30530); details: at 1 µM
# [37] = molecular target: Tyrosine-protein kinase Blk (Homo sapiens) (UniProt P51451); details: at 0.1 µM
# Chain of Tyrosine-protein kinase Blk (Homo sapiens) (P51451 2-505 limits assumed): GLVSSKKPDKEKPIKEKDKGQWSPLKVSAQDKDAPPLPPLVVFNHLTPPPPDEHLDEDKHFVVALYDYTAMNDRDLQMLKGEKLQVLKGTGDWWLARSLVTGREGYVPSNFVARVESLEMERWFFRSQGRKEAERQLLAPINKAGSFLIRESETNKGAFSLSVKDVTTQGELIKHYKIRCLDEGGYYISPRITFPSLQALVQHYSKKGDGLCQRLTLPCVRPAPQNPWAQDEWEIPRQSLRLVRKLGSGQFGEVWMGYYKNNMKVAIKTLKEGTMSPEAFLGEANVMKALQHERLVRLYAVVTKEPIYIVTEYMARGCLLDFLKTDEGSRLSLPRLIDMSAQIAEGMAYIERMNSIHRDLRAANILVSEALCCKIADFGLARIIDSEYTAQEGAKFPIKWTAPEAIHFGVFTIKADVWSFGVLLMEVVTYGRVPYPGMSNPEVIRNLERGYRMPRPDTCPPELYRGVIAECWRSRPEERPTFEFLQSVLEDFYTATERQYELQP
# [38] = molecular target: Tyrosine-protein kinase Blk (Homo sapiens) (UniProt P51451); details: at 1 µM
# [39] = molecular target: Cytoplasmic tyrosine-protein kinase BMX (Homo sapiens) (UniProt P51813); details: at 0.1 µM
# Chain of Cytoplasmic tyrosine-protein kinase BMX (Homo sapiens) (P51813 whole entry): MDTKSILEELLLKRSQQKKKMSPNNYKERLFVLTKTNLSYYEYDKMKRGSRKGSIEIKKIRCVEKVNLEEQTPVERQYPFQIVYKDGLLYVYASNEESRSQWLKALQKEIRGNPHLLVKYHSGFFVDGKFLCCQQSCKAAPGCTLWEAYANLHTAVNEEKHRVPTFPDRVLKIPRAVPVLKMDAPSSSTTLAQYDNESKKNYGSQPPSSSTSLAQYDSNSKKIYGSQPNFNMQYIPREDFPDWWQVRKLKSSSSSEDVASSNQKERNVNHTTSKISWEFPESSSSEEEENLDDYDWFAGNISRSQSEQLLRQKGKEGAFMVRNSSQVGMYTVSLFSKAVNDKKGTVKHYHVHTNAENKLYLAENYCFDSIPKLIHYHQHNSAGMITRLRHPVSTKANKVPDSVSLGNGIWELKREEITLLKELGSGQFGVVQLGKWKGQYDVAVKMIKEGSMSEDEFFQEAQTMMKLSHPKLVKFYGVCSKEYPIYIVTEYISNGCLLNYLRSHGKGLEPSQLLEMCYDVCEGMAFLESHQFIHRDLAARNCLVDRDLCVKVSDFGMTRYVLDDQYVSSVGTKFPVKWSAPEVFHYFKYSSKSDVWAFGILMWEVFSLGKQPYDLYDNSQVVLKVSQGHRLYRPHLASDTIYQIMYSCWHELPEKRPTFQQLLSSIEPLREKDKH
# [40] = molecular target: Cytoplasmic tyrosine-protein kinase BMX (Homo sapiens) (UniProt P51813); details: at 1 µM
# [41] = molecular target: Protein-tyrosine kinase 6 (Homo sapiens) (UniProt Q13882); details: at 0.1 µM
# Chain of Protein-tyrosine kinase 6 (Homo sapiens) (Q13882 whole entry, looked up): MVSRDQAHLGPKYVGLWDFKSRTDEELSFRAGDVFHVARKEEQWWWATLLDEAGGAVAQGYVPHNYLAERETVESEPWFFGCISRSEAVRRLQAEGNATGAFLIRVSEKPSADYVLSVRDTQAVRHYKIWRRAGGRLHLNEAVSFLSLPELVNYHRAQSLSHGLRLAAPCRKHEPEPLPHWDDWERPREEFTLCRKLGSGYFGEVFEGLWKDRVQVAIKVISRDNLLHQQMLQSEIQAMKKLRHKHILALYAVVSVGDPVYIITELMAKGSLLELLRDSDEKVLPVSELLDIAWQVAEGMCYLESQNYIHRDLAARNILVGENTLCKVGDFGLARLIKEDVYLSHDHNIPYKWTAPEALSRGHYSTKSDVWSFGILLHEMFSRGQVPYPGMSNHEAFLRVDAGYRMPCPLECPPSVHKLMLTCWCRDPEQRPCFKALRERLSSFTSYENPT
# [42] = molecular target: Protein-tyrosine kinase 6 (Homo sapiens) (UniProt Q13882); details: at 1 µM
# [43] = molecular target: Tyrosine-protein kinase BTK (Homo sapiens) (UniProt Q06187); details: at 0.1 µM
# [44] = molecular target: Tyrosine-protein kinase BTK (Homo sapiens) (UniProt Q06187); details: at 1 µM
# [45] = molecular target: Tyrosine-protein kinase CSK (Homo sapiens) (UniProt P41240); details: at 0.1 µM
# [46] = molecular target: Tyrosine-protein kinase CSK (Homo sapiens) (UniProt P41240); details: at 1 µM
# [47] = molecular target: Discoidin domain-containing receptor 2 (Homo sapiens) (UniProt Q16832); details: at 0.1 µM
# [48] = molecular target: Discoidin domain-containing receptor 2 (Homo sapiens) (UniProt Q16832); details: at 1 µM
# [49] = molecular target: Epidermal growth factor receptor (Homo sapiens) (UniProt P00533); details: at 0.1 µM
# [50] = molecular target: Epidermal growth factor receptor (Homo sapiens) (UniProt P00533); details: at 1 µM
# [51] = test system: Epidermal growth factor receptor (Homo sapiens), P00533 [L858R]; details: at 0.1 µM
# [52] = test system: Epidermal growth factor receptor (Homo sapiens), P00533 [L858R]; details: at 1 µM
# [53] = test system: Epidermal growth factor receptor (Homo sapiens), P00533 [L861Q]; details: at 0.1 µM
# [54] = test system: Epidermal growth factor receptor (Homo sapiens), P00533 [L861Q]; details: at 1 µM
# [55] = test system: Epidermal growth factor receptor (Homo sapiens), P00533 [T790M]; details: at 0.1 µM
# [56] = test system: Epidermal growth factor receptor (Homo sapiens), P00533 [T790M]; details: at 1 µM
smiles,measurement,setting,value
CNC(=O)Oc1cc(C)c(/C=C/c2cncc(C(=O)NC)c2)c(C)c1,inhibition,[1],4.28%
same,inhibition,[2],7.77%
same,inhibition,[3],4.88%
same,inhibition,[4],4.5%
same,inhibition,[5],-0.01%
same,inhibition,[6],-0.02%
same,inhibition,[7],3.48%
same,inhibition,[8],5.41%
same,inhibition,[9],1.99%
same,inhibition,[10],1.98%
same,inhibition,[11],1.98%
same,inhibition,[12],3.68%
same,inhibition,[13],-4.59%
same,inhibition,[14],-1.52%
same,inhibition,[15],5.83%
same,inhibition,[16],-0.24%
same,inhibition,[17],7.72%
same,inhibition,[18],50.5%
same,inhibition,[19],17.9%
same,inhibition,[20],66.5%
same,inhibition,[21],18.4%
same,inhibition,[22],65%
same,inhibition,[23],14.5%
same,inhibition,[24],58.6%
same,inhibition,[25],1.76%
same,inhibition,[26],3.56%
same,inhibition,[27],23%
same,inhibition,[28],69.2%
same,inhibition,[29],12.9%
same,inhibition,[30],55.8%
same,inhibition,[31],2.46%
same,inhibition,[32],14.2%
same,inhibition,[33],9.35%
same,inhibition,[34],64.3%
same,inhibition,[35],-1.68%
same,inhibition,[36],1.31%
same,inhibition,[37],2.38%
same,inhibition,[38],17.7%
same,inhibition,[39],6.61%
same,inhibition,[40],48.2%
same,inhibition,[41],17.1%
same,inhibition,[42],66.2%
same,inhibition,[43],3.71%
same,inhibition,[44],7.17%
same,inhibition,[45],7.8%
same,inhibition,[46],23%
same,inhibition,[47],1.69%
same,inhibition,[48],4.31%
same,inhibition,[49],1.01%
same,inhibition,[50],3.7%
same,inhibition,[51],1.37%
same,inhibition,[52],18.1%
same,inhibition,[53],1.07%
same,inhibition,[54],2.38%
same,inhibition,[55],0.88%
same,inhibition,[56],0.02%
